Laboratory results published in ChEMBL document CHEMBL2218924, “A broad activity screen in support of a chemogenomic map for kinase signalling research and drug discovery” (Biochem J, 2013).

Assays:
[1] = molecular target: Death-associated protein kinase 1 (Homo sapiens) (UniProt P53355); details: at 10 µM
[2] = molecular target: Death-associated protein kinase 2 (Homo sapiens) (UniProt Q9UIK4); details: at 1 µM
[3] = molecular target: Death-associated protein kinase 2 (Homo sapiens) (UniProt Q9UIK4); details: at 10 µM
[4] = molecular target: T1, Serine/threonine-protein kinase DCLK2 (Homo sapiens) (UniProt Q8N568); details: at 1 µM
T1 sequence (whole entry): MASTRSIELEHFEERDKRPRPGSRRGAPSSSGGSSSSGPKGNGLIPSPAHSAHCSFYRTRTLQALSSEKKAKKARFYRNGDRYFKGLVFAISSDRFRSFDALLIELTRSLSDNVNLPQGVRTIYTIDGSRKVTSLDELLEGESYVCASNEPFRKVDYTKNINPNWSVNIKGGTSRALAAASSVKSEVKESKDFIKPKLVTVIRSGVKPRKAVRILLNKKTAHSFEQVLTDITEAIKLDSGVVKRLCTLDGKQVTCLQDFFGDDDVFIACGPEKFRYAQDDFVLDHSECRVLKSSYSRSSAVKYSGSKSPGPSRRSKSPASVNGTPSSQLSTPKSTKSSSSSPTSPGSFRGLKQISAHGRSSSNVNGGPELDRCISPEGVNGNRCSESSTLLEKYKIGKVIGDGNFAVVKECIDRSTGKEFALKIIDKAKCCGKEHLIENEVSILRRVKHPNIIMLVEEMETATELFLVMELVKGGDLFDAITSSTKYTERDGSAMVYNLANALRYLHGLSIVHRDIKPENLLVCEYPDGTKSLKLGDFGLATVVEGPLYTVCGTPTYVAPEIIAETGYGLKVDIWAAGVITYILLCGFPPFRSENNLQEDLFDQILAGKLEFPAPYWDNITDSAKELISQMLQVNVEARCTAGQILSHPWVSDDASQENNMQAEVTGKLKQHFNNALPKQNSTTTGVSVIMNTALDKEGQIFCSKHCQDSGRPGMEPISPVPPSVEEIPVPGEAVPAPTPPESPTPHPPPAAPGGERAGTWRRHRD

[5] = molecular target: T1, Serine/threonine-protein kinase DCLK2 (Homo sapiens); details: at 10 µM
[6] = molecular target: T2, Discoidin domain-containing receptor 2 (Homo sapiens) (UniProt Q16832); details: at 1 µM
T2 sequence (whole entry): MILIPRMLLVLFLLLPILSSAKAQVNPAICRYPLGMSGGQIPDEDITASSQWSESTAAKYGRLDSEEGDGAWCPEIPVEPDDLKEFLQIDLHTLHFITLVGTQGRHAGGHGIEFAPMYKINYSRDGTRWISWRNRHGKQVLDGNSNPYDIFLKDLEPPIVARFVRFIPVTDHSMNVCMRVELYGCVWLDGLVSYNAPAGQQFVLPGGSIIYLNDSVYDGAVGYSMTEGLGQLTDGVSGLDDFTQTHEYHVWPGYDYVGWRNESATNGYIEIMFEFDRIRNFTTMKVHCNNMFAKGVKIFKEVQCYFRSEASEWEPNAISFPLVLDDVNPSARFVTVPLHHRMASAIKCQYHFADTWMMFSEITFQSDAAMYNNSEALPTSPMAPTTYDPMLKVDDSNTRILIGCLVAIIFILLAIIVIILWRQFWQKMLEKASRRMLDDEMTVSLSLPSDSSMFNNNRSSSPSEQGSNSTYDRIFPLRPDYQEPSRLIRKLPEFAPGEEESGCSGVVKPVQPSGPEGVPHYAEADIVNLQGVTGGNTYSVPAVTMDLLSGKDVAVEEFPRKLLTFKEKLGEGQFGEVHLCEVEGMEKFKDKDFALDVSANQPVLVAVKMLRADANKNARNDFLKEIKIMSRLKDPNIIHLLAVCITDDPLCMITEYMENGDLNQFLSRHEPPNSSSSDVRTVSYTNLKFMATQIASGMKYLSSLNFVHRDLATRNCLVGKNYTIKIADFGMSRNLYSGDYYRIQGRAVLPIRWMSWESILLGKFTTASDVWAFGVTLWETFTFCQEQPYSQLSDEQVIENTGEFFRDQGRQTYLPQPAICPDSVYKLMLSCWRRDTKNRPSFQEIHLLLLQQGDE

[7] = molecular target: T2, Discoidin domain-containing receptor 2 (Homo sapiens); details: at 10 µM
[8] = molecular target: T3, Myotonin-protein kinase (Homo sapiens) (UniProt Q09013); details: at 1 µM
T3 sequence (whole entry): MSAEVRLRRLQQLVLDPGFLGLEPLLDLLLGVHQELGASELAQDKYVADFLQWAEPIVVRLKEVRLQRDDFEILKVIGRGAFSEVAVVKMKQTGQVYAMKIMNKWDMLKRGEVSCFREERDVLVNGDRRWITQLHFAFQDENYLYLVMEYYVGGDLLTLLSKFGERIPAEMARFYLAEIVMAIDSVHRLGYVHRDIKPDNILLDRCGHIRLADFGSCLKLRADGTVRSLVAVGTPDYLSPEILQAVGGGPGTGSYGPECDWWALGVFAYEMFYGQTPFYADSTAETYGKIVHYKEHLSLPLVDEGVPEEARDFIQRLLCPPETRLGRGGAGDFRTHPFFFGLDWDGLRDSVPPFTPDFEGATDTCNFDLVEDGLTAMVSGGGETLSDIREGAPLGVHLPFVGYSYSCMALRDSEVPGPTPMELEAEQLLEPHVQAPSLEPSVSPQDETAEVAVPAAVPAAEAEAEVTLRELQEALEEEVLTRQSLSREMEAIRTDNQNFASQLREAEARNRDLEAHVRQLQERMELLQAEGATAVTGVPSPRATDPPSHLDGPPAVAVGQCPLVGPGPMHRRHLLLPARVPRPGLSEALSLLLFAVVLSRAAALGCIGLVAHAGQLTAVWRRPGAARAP

[9] = molecular target: T3, Myotonin-protein kinase (Homo sapiens); details: at 10 µM
[10] = molecular target: T4, Serine/threonine-protein kinase 17A (Homo sapiens) (UniProt Q9UEE5); details: at 1 µM
T4 sequence (whole entry): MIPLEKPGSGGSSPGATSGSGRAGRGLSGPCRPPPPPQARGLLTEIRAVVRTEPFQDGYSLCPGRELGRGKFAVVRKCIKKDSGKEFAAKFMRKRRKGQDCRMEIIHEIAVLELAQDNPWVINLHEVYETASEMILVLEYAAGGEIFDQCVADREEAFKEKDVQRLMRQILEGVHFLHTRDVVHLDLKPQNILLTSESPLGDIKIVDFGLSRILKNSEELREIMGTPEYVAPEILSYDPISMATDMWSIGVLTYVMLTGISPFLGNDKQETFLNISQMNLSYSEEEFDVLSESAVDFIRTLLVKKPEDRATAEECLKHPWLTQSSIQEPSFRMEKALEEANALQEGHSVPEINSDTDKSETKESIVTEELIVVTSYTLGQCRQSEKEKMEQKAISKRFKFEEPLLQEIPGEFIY

[11] = molecular target: T4, Serine/threonine-protein kinase 17A (Homo sapiens); details: at 10 µM
[12] = molecular target: T5, Dual specificity tyrosine-phosphorylation-regulated kinase 2 (Homo sapiens) (UniProt Q92630); details: at 1 µM
T5 sequence (whole entry): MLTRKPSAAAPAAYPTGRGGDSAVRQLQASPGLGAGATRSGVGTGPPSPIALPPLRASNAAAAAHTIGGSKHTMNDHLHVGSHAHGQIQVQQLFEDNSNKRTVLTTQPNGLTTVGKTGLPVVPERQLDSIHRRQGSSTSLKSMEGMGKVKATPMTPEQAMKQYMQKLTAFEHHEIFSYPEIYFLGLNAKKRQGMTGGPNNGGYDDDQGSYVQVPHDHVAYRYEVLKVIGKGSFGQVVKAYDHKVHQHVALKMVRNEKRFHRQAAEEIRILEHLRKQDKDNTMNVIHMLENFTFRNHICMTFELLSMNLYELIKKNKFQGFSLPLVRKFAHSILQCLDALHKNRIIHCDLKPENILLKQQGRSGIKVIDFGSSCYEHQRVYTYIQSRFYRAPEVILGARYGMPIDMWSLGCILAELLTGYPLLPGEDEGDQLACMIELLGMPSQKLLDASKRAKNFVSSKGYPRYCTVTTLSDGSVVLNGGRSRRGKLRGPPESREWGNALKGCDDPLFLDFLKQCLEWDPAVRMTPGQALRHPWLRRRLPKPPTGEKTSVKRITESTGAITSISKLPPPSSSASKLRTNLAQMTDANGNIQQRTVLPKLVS

[13] = molecular target: T5, Dual specificity tyrosine-phosphorylation-regulated kinase 2 (Homo sapiens); details: at 10 µM
[14] = molecular target: Epidermal growth factor receptor (Homo sapiens) (UniProt P00533); details: at 1 µM
Sequence of Epidermal growth factor receptor (Homo sapiens) (P00533 whole entry): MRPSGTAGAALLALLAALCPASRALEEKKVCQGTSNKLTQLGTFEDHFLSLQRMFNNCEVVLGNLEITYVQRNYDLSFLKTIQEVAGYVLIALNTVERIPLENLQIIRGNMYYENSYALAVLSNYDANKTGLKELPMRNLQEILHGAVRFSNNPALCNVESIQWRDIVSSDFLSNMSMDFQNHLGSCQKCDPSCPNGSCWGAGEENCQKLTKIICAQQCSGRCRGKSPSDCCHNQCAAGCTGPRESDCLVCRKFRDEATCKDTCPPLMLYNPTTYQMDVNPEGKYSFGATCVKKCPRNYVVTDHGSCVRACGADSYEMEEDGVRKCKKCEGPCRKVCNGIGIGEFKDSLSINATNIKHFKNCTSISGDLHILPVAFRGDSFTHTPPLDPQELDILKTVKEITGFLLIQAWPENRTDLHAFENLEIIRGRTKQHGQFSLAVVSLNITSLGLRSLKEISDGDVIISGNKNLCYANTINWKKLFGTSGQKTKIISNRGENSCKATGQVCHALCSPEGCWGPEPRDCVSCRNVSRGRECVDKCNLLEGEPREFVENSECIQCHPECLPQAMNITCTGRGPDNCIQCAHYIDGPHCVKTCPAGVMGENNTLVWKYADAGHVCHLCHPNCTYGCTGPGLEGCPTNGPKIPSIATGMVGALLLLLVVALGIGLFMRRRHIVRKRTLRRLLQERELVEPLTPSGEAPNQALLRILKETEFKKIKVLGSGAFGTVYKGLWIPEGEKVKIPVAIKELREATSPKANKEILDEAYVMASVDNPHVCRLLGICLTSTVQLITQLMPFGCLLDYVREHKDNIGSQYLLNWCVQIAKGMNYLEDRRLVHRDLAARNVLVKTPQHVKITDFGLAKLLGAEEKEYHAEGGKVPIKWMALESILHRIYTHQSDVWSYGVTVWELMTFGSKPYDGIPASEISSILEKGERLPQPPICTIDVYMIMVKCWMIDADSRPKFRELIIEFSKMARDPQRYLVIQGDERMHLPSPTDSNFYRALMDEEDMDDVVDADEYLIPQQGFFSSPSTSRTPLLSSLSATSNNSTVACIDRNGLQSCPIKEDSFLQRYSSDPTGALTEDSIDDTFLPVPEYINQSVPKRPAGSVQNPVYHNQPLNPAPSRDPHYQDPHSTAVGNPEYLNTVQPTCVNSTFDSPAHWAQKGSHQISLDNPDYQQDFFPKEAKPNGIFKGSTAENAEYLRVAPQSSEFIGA

[15] = molecular target: Epidermal growth factor receptor (Homo sapiens) (UniProt P00533); details: at 10 µM
[16] = molecular target: T6, Ephrin type-A receptor 1 (Homo sapiens) (UniProt P21709); details: at 1 µM
T6 sequence (whole entry): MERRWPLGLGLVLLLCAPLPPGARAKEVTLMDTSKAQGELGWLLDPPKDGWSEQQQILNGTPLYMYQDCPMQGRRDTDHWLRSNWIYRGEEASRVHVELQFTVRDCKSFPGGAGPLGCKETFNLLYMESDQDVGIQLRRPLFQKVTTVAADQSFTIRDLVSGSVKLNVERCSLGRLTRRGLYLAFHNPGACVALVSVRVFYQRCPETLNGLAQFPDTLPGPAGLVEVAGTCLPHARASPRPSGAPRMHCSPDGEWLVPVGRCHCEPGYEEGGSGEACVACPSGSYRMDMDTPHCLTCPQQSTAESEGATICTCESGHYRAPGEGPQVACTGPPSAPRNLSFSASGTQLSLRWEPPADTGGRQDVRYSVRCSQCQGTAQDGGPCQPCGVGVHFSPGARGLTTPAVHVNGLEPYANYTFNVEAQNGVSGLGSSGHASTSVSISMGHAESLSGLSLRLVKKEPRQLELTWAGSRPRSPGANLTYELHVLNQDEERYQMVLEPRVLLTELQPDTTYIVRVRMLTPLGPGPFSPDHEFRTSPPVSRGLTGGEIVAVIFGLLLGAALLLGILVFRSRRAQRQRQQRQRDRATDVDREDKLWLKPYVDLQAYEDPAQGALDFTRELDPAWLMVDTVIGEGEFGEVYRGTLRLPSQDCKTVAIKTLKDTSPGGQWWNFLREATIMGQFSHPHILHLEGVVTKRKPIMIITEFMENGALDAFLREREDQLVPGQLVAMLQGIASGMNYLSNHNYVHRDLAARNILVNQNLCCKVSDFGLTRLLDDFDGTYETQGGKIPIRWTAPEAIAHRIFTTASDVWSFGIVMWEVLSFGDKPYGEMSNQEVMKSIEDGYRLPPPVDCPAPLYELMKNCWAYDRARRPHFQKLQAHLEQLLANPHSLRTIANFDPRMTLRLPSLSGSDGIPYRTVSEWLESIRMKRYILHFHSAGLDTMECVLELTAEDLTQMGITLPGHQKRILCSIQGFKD

[17] = molecular target: T6, Ephrin type-A receptor 1 (Homo sapiens); details: at 10 µM
[18] = molecular target: Ephrin type-A receptor 2 (Homo sapiens) (UniProt P29317); details: at 1 µM
Sequence of Ephrin type-A receptor 2 (Homo sapiens) (P29317 whole entry): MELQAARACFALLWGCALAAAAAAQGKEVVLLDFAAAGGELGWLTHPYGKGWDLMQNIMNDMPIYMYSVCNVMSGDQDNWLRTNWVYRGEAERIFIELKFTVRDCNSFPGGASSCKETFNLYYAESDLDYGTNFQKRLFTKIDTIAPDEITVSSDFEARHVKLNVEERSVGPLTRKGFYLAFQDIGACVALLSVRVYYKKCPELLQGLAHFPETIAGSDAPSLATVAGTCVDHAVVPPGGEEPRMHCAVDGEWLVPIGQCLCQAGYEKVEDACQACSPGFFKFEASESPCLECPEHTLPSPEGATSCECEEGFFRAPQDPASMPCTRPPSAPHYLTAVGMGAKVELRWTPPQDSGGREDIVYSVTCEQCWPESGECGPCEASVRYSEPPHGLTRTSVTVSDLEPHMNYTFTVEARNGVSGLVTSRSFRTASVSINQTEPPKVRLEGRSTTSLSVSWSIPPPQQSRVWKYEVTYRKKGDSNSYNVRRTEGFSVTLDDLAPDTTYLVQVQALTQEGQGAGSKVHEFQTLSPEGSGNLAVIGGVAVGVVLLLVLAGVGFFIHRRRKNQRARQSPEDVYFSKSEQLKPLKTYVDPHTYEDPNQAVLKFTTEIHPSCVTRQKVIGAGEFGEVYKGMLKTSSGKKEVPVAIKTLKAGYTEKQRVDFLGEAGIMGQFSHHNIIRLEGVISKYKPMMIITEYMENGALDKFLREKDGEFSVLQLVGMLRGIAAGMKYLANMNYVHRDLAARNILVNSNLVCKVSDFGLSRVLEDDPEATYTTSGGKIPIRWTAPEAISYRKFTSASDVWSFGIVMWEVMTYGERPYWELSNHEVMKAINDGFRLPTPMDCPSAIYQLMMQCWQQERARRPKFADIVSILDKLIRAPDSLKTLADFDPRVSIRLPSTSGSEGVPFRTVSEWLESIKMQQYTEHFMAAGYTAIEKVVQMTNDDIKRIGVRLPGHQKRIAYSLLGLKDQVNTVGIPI

[19] = molecular target: Ephrin type-A receptor 2 (Homo sapiens) (UniProt P29317); details: at 10 µM
[20] = molecular target: T7, Ephrin type-A receptor 3 (Homo sapiens) (UniProt P29320); details: at 1 µM
T7 sequence (whole entry): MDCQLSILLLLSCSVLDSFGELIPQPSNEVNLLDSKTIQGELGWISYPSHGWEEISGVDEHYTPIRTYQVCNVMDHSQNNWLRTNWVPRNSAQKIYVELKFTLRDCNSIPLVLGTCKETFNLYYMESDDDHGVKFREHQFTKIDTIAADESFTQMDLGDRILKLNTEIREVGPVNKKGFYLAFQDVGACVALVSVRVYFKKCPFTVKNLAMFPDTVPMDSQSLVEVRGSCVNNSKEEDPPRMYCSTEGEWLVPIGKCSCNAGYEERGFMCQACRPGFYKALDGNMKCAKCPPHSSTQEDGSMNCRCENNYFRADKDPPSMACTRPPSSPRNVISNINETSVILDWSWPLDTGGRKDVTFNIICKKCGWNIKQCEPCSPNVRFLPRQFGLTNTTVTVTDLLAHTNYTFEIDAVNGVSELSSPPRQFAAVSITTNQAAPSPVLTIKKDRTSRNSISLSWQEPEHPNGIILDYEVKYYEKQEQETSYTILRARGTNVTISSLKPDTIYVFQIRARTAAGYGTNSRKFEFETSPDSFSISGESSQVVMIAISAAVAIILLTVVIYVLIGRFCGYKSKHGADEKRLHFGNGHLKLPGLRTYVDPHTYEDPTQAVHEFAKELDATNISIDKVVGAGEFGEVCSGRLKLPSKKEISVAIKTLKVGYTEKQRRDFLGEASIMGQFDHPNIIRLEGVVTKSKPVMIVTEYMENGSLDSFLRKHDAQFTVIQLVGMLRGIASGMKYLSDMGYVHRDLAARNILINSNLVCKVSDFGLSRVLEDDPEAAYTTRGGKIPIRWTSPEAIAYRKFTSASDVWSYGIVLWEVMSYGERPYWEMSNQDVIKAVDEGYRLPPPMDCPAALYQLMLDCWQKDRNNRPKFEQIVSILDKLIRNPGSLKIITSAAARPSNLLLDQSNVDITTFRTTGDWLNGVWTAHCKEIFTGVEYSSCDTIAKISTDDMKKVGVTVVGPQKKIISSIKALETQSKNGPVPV

Sequence of Death-associated protein kinase 2 (Homo sapiens) (Q9UIK4 whole entry, looked up): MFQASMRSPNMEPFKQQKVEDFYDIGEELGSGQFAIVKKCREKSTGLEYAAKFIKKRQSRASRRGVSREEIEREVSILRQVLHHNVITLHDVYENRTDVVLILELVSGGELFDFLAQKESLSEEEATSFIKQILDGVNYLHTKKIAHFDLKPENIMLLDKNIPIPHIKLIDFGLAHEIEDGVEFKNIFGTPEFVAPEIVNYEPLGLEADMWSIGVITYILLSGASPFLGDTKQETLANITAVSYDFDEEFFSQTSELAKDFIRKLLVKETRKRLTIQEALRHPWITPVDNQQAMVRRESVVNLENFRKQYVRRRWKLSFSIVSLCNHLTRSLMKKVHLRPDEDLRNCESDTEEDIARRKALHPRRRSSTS
Sequence of Death-associated protein kinase 1 (Homo sapiens) (P53355 whole entry, looked up): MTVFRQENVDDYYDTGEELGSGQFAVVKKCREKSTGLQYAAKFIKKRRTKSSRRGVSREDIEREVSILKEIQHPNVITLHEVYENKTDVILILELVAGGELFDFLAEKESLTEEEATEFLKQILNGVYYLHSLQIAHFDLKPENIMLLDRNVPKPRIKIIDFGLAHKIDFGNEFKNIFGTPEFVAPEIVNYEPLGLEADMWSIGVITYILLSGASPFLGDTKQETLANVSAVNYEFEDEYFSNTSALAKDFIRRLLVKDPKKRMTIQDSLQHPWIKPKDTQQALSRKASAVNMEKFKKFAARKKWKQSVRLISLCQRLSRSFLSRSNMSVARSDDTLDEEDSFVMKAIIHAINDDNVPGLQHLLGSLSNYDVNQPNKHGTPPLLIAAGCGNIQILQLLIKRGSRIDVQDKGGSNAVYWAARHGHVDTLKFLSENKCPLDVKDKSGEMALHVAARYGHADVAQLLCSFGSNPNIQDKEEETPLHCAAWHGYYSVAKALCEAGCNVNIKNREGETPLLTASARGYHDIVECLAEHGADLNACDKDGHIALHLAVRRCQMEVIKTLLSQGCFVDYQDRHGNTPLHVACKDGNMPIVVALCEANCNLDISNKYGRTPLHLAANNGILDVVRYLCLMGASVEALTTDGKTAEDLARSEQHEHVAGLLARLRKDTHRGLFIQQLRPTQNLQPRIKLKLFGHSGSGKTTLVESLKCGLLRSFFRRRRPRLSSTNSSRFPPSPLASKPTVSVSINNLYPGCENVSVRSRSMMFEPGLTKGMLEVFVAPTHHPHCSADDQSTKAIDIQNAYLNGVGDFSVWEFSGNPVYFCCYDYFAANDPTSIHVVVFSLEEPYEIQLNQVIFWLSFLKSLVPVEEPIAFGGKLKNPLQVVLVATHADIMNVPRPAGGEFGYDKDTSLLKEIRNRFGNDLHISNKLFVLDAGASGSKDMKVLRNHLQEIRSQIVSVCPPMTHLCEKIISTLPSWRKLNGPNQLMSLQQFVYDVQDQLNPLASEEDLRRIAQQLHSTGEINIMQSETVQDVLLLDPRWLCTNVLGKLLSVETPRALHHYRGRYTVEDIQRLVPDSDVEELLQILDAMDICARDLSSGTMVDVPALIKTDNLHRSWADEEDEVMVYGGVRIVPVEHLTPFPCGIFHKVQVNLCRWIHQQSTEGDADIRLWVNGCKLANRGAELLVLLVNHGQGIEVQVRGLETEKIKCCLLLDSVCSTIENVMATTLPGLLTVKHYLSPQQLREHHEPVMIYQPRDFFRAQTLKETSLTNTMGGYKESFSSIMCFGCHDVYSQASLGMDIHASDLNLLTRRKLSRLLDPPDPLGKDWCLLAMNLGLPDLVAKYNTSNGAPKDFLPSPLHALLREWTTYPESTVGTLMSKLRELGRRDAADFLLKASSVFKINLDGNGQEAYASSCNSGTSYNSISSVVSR

Molecule `NC(=O)c1ccc2[nH]c(-c3ccc(Oc4ccc(Cl)cc4)cc3)nc2c1` has a residual activity [1] of 98%, a residual activity [2] of 101% and a residual activity [3] of 102%. The residual activity [4] was 111%, the residual activity [5] was 182% and the residual activity [6] was 98%. The residual activity [7] was 102%, the residual activity [8] was 107% and the residual activity [9] was 83%. The residual activity [10] was 58%, the residual activity [11] was 42% and the residual activity [12] was 87%. It also gave a residual activity [13] of 53%, a residual activity [14] of 111% and a residual activity [15] of 115%. The residual activity [16] was 96%, the residual activity [17] was 85% and the residual activity [18] was 100%. The residual activity [19] was 116% and the residual activity [20] was 100%.
